# According to PubChem BioAssay:
# The source made the active and inactive calls. Unless noted, how the calls were made is not given here.
# Tests used:
# [1] = compound effects on lung adenocarcinoma cell viability – A549, calcein-AM fluorescence, 48 h, basal, profiling panel (AID 1162); details: higher = more signal; further: test concentration not given here
# [2] = compound effects on differentiated 3T3-L1 adipocyte viability – cell-based, 3T3-L1 adipocytes, calcein-AM fluorescence, 48 h, basal, profiling panel (AID 1163); details: 3T3-L1 adipocytes viability, higher = more signal; further: test concentration not given here
# [3] = compound effects on hepatocellular carcinoma cell viability – HepG2, calcein-AM fluorescence, 48 h, basal, profiling panel (AID 1164); details: higher = more signal; further: test concentration not given here
# [4] = compound effects on multiple myeloma cell viability – MM1S, calcein-AM fluorescence, 48 h, basal, profiling panel (AID 1165); details: higher = more signal;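 further: viability of MM1S multiple myeloma cells under basal unstimulated conditions; test concentration not given here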
# [5] = calcein-AM signal in unstimulated myeloma cells – cell-based, calcein-AM fluorescence, 48 h, PK04 Diversity Set, profiling panel (AID 1166); details: RPMI8226 myeloma viability, higher = more signal;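 further: cells grown under basal conditions without added stimulus; test concentration not given here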
# [6] = JC-1 mitochondrial signal, unstimulated HepG2 cells – cell-based, JC-1 fluorescence, 24 h, 100 nL compound, profiling panel (AID 1167); details: HepG2 mitochondrial potential, higher = more signal; further: test concentration not given here
# [7] = JC-1 mitochondrial signal, unstimulated adipocytes – cell-based, JC-1 fluorescence, 3T3-L1 adipocytes, 24 h, 100 nL compound, profiling panel (AID 1168); details: JC-1 mitochondrial fluorescence, higher = more signal, called active from +8 up or from −8 down; further: test concentration not given here
# [8] = JC-1 mitochondrial signal, unstimulated myeloma cells – cell-based, JC-1 fluorescence, RPMI8226, 24 h, 100 nL compound, profiling panel (AID 1169); details: JC-1 mitochondrial potential fluorescence, higher = more signal; further: test concentration not given here
# [9] = JC-1 mitochondrial signal, unstimulated MM1S myeloma – cell-based, JC-1 fluorescence, 24 h, 100 nL compound, profiling panel (AID 1170); details: MM1S mitochondrial potential, higher = more signal; further: test concentration not given here
# [10] = resazurin metabolic signal in A549 cells – cell-based, resazurin fluorescence, 24 h, PK04 Diversity Set, profiling panel (AID 1171); details: A549 viability, higher = more signal, called active from +8 up or from −8 down; further: test concentration not given here
# [11] = resazurin metabolic signal in HepG2 cells – cell-based, resazurin fluorescence, 24 h, PK04 Diversity Set, profiling panel (AID 1172); details: HepG2 viability, higher = more signal; further: test concentration not given here
# [12] = budding yeast growth changes without added modifier – OD600, strain BY4716, 24 h, basal condition, primary screen (AID 1173); details: S. cerevisiae BY4716 growth, OD600, 24 h; higher = more signal, called active from +8 up or from −8 down
# [13] = viability profiling in MM1S myeloma cells – cell-based, resazurin fluorescence, basal, 24 h, PK04 Diversity Set, profiling panel (AID 1174); details: higher = more signal, called active from +8 up or from −8 down; further: test concentration not given here
# [14] = biological target: Dihydroorotate dehydrogenase (quinone), mitochondrial (Plasmodium falciparum (isolate 3D7)) (UniProt Q08210); experiment: inhibition of P. falciparum DHODH – biochemical, C-terminal His tag, absorbance 600 nm, primary screen (AID 1175); details: PfDHODH enzyme, DCIP absorbance 600 nm; higher = more signal, called active from +8 up or from −8 down;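 further: recombinant parasite enzyme with a five histidine tag at its C terminus; test concentration not given here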
# Dihydroorotate dehydrogenase (quinone), mitochondrial (Plasmodium falciparum (isolate 3D7)), sequence (Q08210 whole entry, looked up): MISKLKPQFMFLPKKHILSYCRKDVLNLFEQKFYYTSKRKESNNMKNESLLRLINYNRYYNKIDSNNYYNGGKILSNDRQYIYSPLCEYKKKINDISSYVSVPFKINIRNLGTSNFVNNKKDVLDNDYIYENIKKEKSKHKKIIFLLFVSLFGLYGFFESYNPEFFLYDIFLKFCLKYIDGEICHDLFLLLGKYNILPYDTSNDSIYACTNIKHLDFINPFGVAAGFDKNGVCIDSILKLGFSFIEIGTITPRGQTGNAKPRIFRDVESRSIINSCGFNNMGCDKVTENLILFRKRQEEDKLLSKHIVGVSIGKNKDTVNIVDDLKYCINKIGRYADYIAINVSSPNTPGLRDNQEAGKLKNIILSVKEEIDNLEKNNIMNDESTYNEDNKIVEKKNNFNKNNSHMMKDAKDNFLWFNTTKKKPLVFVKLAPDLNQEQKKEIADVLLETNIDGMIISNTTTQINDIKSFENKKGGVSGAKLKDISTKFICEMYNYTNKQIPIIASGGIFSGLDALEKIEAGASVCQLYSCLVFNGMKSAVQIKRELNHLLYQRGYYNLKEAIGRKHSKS
# [15] = inhibition of PAO1 biofilm formation – strain PAO1, LB-PBS medium, absorbance 600 nm, primary screen (AID 1176); further: test concentration not given here; details: P. aeruginosa PAO1 growth/biofilm, A600, 12 h; higher = more signal
# [16] = growth modulation of vineyard yeast isolate – strain RM11-1a, OD600, basal, 24 h, primary screen (AID 1177);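 further: cultures grown under basal conditions with no added stressor; test concentration not given here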; details: S. cerevisiae RM11-1a growth, OD600, 24 h; higher = more signal, called active from +8 up or from −8 down
# [17] = growth of efflux-deficient E. coli DRC39 – strain DRC39, OD650, 24 h, E. coli filamentation inducers, primary screen (AID 1178);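 further: growth measured as culture turbidity by optical density at 650 nm; test concentration not given here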; details: E. coli DRC39 acrAB, higher = more signal, called active from +8 up or from −8 down
# [18] = growth of efflux-deficient E. coli DRC39 – strain DRC39, OD650, 48 h, E. coli filamentation inducers, primary screen (AID 1179);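 further: screen aims at cell division blockers that make cells filament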; details: E. coli DRC39 delta-acrAB growth, higher = more signal, called active from +8 up or from −8 down
# [19] = viability profiling in RPMI8226 myeloma cells – cell-based, resazurin fluorescence, basal, 24 h, PK04 Diversity Set, profiling panel (AID 1180); details: higher = more signal;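 further: RPMI8826 multiple myeloma cell line at 5000 cells per well; test concentration not given here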
# [20] = biological target: E3 ubiquitin-protein ligase XIAP (Homo sapiens) (UniProt P98170); experiment: small molecules binding XIAP protein – biophysical, small-molecule microarray, fluorescence 635 nm, primary screen (AID 1181); details: higher = more signal;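 further: score merges 667 nm emission and signal to noise over triplicate slides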
# E3 ubiquitin-protein ligase XIAP (Homo sapiens), sequence (P98170 whole entry, looked up): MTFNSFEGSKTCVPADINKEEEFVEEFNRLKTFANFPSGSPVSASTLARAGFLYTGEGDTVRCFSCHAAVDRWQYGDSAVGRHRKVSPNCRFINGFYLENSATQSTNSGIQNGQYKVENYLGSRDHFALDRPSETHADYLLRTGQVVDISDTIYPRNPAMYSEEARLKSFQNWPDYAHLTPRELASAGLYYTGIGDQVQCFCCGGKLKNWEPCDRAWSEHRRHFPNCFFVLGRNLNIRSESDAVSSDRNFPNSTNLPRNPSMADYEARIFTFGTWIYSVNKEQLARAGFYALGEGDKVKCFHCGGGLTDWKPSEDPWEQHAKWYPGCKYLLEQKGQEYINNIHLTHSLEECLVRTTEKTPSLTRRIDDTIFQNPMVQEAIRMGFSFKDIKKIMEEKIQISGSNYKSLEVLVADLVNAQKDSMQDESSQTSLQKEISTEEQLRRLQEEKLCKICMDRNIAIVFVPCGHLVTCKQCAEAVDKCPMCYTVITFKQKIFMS
Compound,z-score [1],z-score [2],z-score [3],z-score [4],z-score [5],z-score [6],z-score [7],z-score [8],z-score [9],z-score [10],z-score [11],z-score [12],z-score [13],composite z-score [14],z-score [15],z-score [16],z-score [17],z-score [18],z-score [19],composite z-score [20]
COc1ccc([Si](C)(C)[C@H]2[C@H](CCO)O[C@@]3(C(=O)N(Cc4ccccc4)c4ccc(N(C=O)c5ccccc5)cc43)[C@@H]2C)cc1,-0.108,0.288,-3.3,-0.622,-2.82,0.553,-0.00912 (inactive),-0.914,-1.27,-1.25 (inactive),0.0056,1.53 (inactive),-2.24 (inactive),-0.363 (inactive),2.58 (inactive),5.16 (inactive),1.28 (inactive),0.733 (inactive),-1.28,-0.0668
C=C(COC)/C(=C/C[C@H](OC(=O)c1ccncc1)c1ccc(OCCO)cc1)c1cc(C(=O)OC)ccc1OC,-0.313,1.7,-0.842,-1.18,-0.443,1.37,-0.4 (inactive),0.368,0.0527,1.29 (inactive),0.672,0.194 (inactive),-0.163 (inactive),-1.46 (inactive),-0.505 (inactive),-0.402 (inactive),-0.0988 (inactive),0.33 (inactive),-0.316,0.177
C=C(COC)/C(=C/C[C@H](OC(=O)c1ccncc1)c1cccc(OCCO)c1)c1cnc2ccccc2c1,-0.0119,0.222,0.596,-2.77,-0.0229,0.327,-0.0487 (inactive),0.568,-0.704,0.251 (inactive),0.123,0.14 (inactive),-1.24 (inactive),-5.24 (inactive),1.14 (inactive),-0.148 (inactive),-0.259 (inactive),-0.199 (inactive),-0.697,-0.0156
C=C(/C(=C/C[C@@H](OC(C)=O)c1ccccc1OCCO)c1cc(C(=O)OC)ccc1OC)C(C)C,0.793,-0.515,0.561,-3.21,-1.11,0.605,0.118 (inactive),0.367,-0.503,0.583 (inactive),0.862,-1.18 (inactive),-0.296 (inactive),-1.22 (inactive),0.0478 (inactive),0.508 (inactive),1.62 (inactive),1.04 (inactive),0.676,-0.323
C=CCN1C(=O)[C@]2(O[C@H](CCn3cc([C@H](O)c4ccccc4)nn3)[C@@H]([Si](C)(C)c3ccc(OC)cc3)[C@@H]2C)c2cc(N3C(=O)c4cccc5cccc3c45)ccc21,-0.133,-0.363,-3.33,-1.4,-4.46,2.24,1.19 (inactive),-1.02,-1.33,-1.7 (inactive),-1.1,0.0523 (inactive),-2.78 (inactive),0.739 (inactive),1.69 (inactive),0.88 (inactive),0.908 (inactive),0.591 (inactive),-3.61,0.0435
COc1cc2c(cc1O)C(c1ccc(CN3CCCC3)cc1)N(Cc1ccc([N+](=O)[O-])o1)CC2 (stereo not given),-0.731,0.0389,0.0023,0.279,-0.0679,-2.18,-2.19 (inactive),0.733,-0.307,-0.679 (inactive),-0.274,-0.547 (inactive),-0.727 (inactive),-0.412 (inactive),0.0898 (inactive),0.0464 (inactive),-0.79 (inactive),-0.259 (inactive),-0.437,0.0537
COc1ccc([Si](C)(C)[C@@H]2[C@@H](CC(=O)N(CCO)Cc3ccccc3)O[C@]3(C(=O)N(Cc4ccc(N5CCC5=O)cc4)c4ccccc43)[C@H]2C)cc1,-0.361,2.28,-1.34,-1.28,-3.15,0.768,1.95 (inactive),-0.944,-0.83,-1.37 (inactive),0.278,0.144 (inactive),-0.604 (inactive),-1.44 (inactive),1.2 (inactive),0.67 (inactive),0.505 (inactive),0.358 (inactive),-1.66,-0.0151
CC(c1ccccc1)C(O)C1C=CC2C(=O)N(c3ccccc3)C(=O)C2N1Nc1ccc(C#N)cc1 (stereo not given),1.71,-0.582,1.49,0.401,-0.0442,-0.372,0.0393 (inactive),-0.0416,0.222,0.413 (inactive),0.142,-0.0091 (inactive),-1.24 (inactive),-0.0432 (inactive),0.695 (inactive),-0.977 (inactive),1.07 (inactive),1.83 (inactive),-0.008,0.332
COCCOC(=O)N1C(=O)[C@@]2(c3cc(C#CC4(O)CCCCCC4)ccc31)[C@H](C(=O)N1CCc3cc(OC)c(OC)cc3C1)[C@H]1C(=O)O[C@H](c3ccccc3)[C@H](c3ccccc3)N1[C@@H]2c1ccc(O)cc1,-0.635,1.29,0.582,-1.06,-0.964,-0.145,-0.093 (inactive),-1.06,0.318,-0.311 (inactive),-0.511,0.257 (inactive),-0.263 (inactive),0.7 (inactive),1.18 (inactive),1.39 (inactive),-0.282 (inactive),-0.252 (inactive),-0.0713,-0.0703
